Results taken from PubChem BioAssay AID1117361 (Southern Research Institute, 2015).
The campaign covered roughly 3,600 compounds. About 900 (25%) were called active. A selection follows. Results with a measured potency or affinity are listed apart. A number with no mark means an inactive call. No rule for the calls is given here.

Biological target: Protein Tat (Human immunodeficiency virus type 1 group M subtype B (isolate HXB2)) (UniProt P04608)
Assay: HIV-1 Tat–TAR interaction blockers – biochemical, fluorescence polarization, FAM-labeled TAR RNA, counter-screen for Vif-APOBEC3G degradation inhibitor project, dose response (AID 1117361)
Conditions: Tat-TAR RNA binding; series mostly up to 100 µM; inhibition: at the top concentration

| Structure (SMILES) | outcome | inhibition [%] |
| --- | --- | --- |
| CC(=NNC(=S)SCc1ccccc1)c1ccccn1 | inactive |  |
| Cc1cc(C)n2nc(C(=O)Nc3cccnc3)nc2n1 |  | 4.73 |
| O=C(Nc1cccnc1)c1sc(Nc2ccccc2F)nc1-c1ccccc1 | inactive |  |
| Cc1cc(NC(=O)CSc2nnc(-c3ccoc3C)n2N)no1 |  | 8.78 |
| CCOC(=O)N1CCN(S(=O)(=O)c2ccc(F)c(C(=O)Nc3cc(C)cc(C)c3)c2)CC1 |  | 3.41 |
| CC(C)OCCCNC(=O)CNC(=O)c1cccs1 | inactive |  |
| COc1ccc(S(=O)(=O)N2CCN(C(=O)c3cc(C)on3)CC2)cc1 | inactive |  |
| Cc1ccc(C(=O)/C=C/c2cc(C#N)n(C)c2C)cc1 | inactive |  |
| CCOC(=O)c1c(NC(=O)CSc2nncs2)sc(C)c1C |  | 2.73 |
| O=C1CCCC2=C1C(O)(C(F)(F)F)C(=O)N2Cc1ccccc1 (configuration not stated) |  | 2.73 |
| CCOC(=O)C1=C(C)n2c(s/c(=C/c3cccc([N+](=O)[O-])c3)c2=O)=NC1c1ccc(O)c(OC)c1 (configuration not stated) |  | 8.11 |
| CCOC(=O)C1(C)NC(c2ccco2)C2C(=O)N(CC)C(=O)C21 (configuration not stated) | inactive |  |
| CCN(Cc1ccccc1)S(=O)(=O)c1ccc(C(=O)Nc2nnc(C3CC3)o2)cc1 |  | 3.38 |
| COCCNC(=O)COc1ccc(Br)cc1Cl | inactive |  |
| COc1ccc(-c2cc3ccc(OCc4nn[nH]n4)cc3oc2=O)cc1 |  | 17.7 |
| NC(=O)c1ccc(N2CCN(c3ncc(C(F)(F)F)cc3Cl)CC2)cc1 |  | 12.4 |

| Structure (SMILES) | outcome | inhibition [%] |
| --- | --- | --- |
| O=C(Cn1cc2c(n1)CCCC2)NCc1cccnc1 |  | 3.41 |
| COc1ccc(S(=O)(=O)N2CCC(C(=O)NCCC3=CCCCC3)CC2)cc1C | inactive |  |
| O=C(/C=C/c1ccco1)c1cccnc1 |  | 3.67 |
| Clc1ccc(-c2nnc(SCc3ccon3)o2)c(Cl)c1 |  | 4.05 |
| CCOC(=O)c1cccc(NC(=O)CCc2nc(-c3ccc(C)cc3)no2)c1 | inactive |  |
| CCCOc1ccc(-c2nnn(CC(=O)OCC)n2)cc1 | inactive |  |
| O=C1c2ccccc2C(=O)N1CCc1csc(-c2ccc(F)cc2)n1 |  | 2.03 |
| O=C(O)Cn1c(O)c(C=Nc2ccccc2)sc1=S |  | 18.2 |
| Cc1cc(C)c(C)c(S(=O)(=O)N2C(=S)NC(=O)C2C(C)C)c1C (configuration not stated) |  | 0.68 |
| Cc1cc(Oc2ccc(-c3ccccc3)cc2)n2ncnc2n1 |  | 0.68 |
| CCn1c(SCC(=O)NCc2ccc3c(c2)OCO3)nnc1-c1cccs1 |  | 0.68 |
| CCOC(=O)C/C(C)=N\Nc1ccc([N+](=O)[O-])cc1[N+](=O)[O-] | inactive |  |
| CN(C)S(=O)(=O)c1ccc(NC(=O)N2CCN(c3cccc(C(F)(F)F)c3)CC2)cc1 |  | 2.03 |
| O=S(=O)(c1cccc(C(F)(F)F)c1)N1CCN(c2ccccc2)CC1 |  | 0.68 |
| COc1cccc(CNCC(=O)Nc2ccc(N3CCOCC3)cc2)c1 | inactive |  |
| O=C(c1ccc(N2CCN(C3CC(=O)N(c4ccc(F)cc4)C3=O)CC2)cc1)c1cccnc1 (configuration not stated) | inactive |  |
